Measured values from PubChem BioAssay (NCI).
Several values for one entry are separate records, joined by “and”; a condition that tells them apart may be missing. Equal entries are not always repeated. Compounds without any hit were thinned out: in the full panel of roughly 83,000, 20% have a hit.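 Method: cells in 96-well plates; compound added at one concentration; 48 h incubation; percent growth measured; values under 10 scored active.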 Activity calls are given as the source filed them.

Tests used:
Experiment in all cases: NCI-60 one-dose screen, 48 h (100 = growth as untreated, 0 = no growth, -100 = all killed)
HCC-2998 colon = system: HCC-2998 colon
KM12 colon = system: KM12 colon
SR leukemia = settings: 10 µM unless noted
RPMI-8226 leukemia = settings: 10 µM unless noted
OVCAR-8 ovarian = settings: 10 µM unless noted
OVCAR-5 ovarian = settings: 10 µM unless noted
OVCAR-4 ovarian = settings: 10 µM unless noted
SK-OV-3 ovarian = settings: 10 µM unless noted
IGROV1 ovarian = settings: 10 µM unless noted
OVCAR-3 ovarian = settings: 10 µM unless noted
HS 578T breast = settings: 10 µM unless noted
NCI/ADR-RES ovarian = settings: 10 µM unless noted
T-47D breast = settings: 10 µM unless noted
BT-549 breast = settings: 10 µM unless noted
MDA-MB-435 melanoma = settings: 10 µM unless noted
SW-620 colon = settings: 10 µM unless noted
MCF7 breast = settings: 10 µM unless noted
HCT-116 colon = settings: 10 µM unless noted

Measured: growth

CCCCCCCCCCCCCCCc1ccc(Cl)c(O)c1Cl (tested in a mixture with another compound)
inactive: HCC-2998 colon; 10 µM 116% | KM12 colon; 0.25 µM 46% | KM12 colon; 10 µM 96.7%

CN(C)CCC(=O)c1ccc(Cl)cc1
inactive: SR leukemia 110% | RPMI-8226 leukemia 75.4% and 58% | OVCAR-8 ovarian 110% and 105% | OVCAR-5 ovarian 117% and 113% | OVCAR-4 ovarian 105% and 118% | SK-OV-3 ovarian 108% | IGROV1 ovarian 100% and 116% | OVCAR-3 ovarian 115% and 113% | HS 578T breast 112% | NCI/ADR-RES ovarian 114% and 104% | T-47D breast 110% and 97.4% | BT-549 breast 107% and 98.8% | MDA-MB-435 melanoma 113% and 110% | SW-620 colon 103% and 108% | MCF7 breast 90.6% and 86.2% | HCT-116 colon 101% and 102% | HCC-2998 colon; 10 µM unless noted 97.3% | KM12 colon; 10 µM unless noted 108% and 109%

CCOC(=O)C(C(=O)OCC)C(c1ccccc1)N1CCN(c2ccccc2)CC1 (stereo not given)
inactive: SR leukemia 97.9% and 101% | RPMI-8226 leukemia 102% and 103% | OVCAR-8 ovarian 101% and 90.3% | OVCAR-5 ovarian 112% and 111% | OVCAR-4 ovarian 102% and 113% | SK-OV-3 ovarian 115% and 108% | IGROV1 ovarian 107% | OVCAR-3 ovarian 123% and 120% | HS 578T breast 103% and 104% | NCI/ADR-RES ovarian 107% | T-47D breast 108% and 98.7% | BT-549 breast 103% and 104% | MDA-MB-435 melanoma 102% and 100% | SW-620 colon 113% and 111% | MCF7 breast 97.8% and 97.5% | HCT-116 colon 98.3% and 99.3% | HCC-2998 colon; 10 µM unless noted 114% and 111% | KM12 colon; 10 µM unless noted 111% and 98.6%

c1ccc2c(CC3=NCCN3)cccc2c1
inactive: SR leukemia 101% | RPMI-8226 leukemia 104% and 97.2% | OVCAR-8 ovarian 98% and 101% | OVCAR-5 ovarian 97.7% and 108% | OVCAR-4 ovarian 108% and 110% | SK-OV-3 ovarian 105% and 107% | IGROV1 ovarian 108% and 116% | OVCAR-3 ovarian 117% and 116% | HS 578T breast 107% and 99.6% | NCI/ADR-RES ovarian 101% and 105% | T-47D breast 106% and 111% | BT-549 breast 101% and 96.9% | MDA-MB-435 melanoma 101% and 106% | SW-620 colon 107% and 110% | MCF7 breast 99.4% and 102% | HCT-116 colon 94.7% and 104% | HCC-2998 colon; 10 µM unless noted 97.5% and 103% | KM12 colon; 10 µM unless noted 109% and 111%

CCN1CCN(CCNc2nccc(-c3c(-c4cccc(O)c4)nc4sccn34)n2)S1(=O)=O
inactive: SR leukemia 59.4% and 36.2% | RPMI-8226 leukemia 69.3% and 102% | OVCAR-8 ovarian 90% and 68.3% | OVCAR-5 ovarian 87.2% and 95.5% | OVCAR-4 ovarian 106% and 77.7% | SK-OV-3 ovarian 38.4% and 39.1% | IGROV1 ovarian 54% and 57.5% | OVCAR-3 ovarian 92.9% and 86.7% | HS 578T breast 78% | NCI/ADR-RES ovarian 102% and 103% | T-47D breast 76.7% and 72.5% | BT-549 breast 72% and 83.8% | MDA-MB-435 melanoma 20% and 11% | SW-620 colon 107% and 101% | MCF7 breast 86.8% and 83.6% | HCT-116 colon 53.5% and 47.7% | HCC-2998 colon; 10 µM unless noted 111% and 97.1% | KM12 colon; 10 µM unless noted 52.4% and 68.9%
